This note sets out measurements from PubChem BioAssay (NCATS).

Experiment [1] concerns the target Peroxisome proliferator-activated receptor gamma (Homo sapiens) (UniProt P37231). Nature of the experiment: qHTS assay for small molecule agonists of peroxisome proliferator-activated receptor gamma signaling (AID 588536; active = well fitted curve in the direction sought with a large enough effect in the signal ratio, with a control signal flat, not every such curve was filed as active; the % refers to the signal ratio;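 also: 0% = DMSO basal wells and 100% = rosiglitazone at 2 µM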). Conditions: HEK293 PPARg-UAS-bla, beta-lactamase ratio, 16 h, percent of rosiglitazone response, DMSO as zero; series mostly up to 76.7 µM. The gist of the method: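 Ratiometric blue/green fluorescence (405 nm excitation; 460 and 530 nm emission) from CCF4-loaded HEK293 reporter cells serves as signal. Exposure to test compounds lasts 16 h at 37 C in medium containing 1% charcoal/dextran-treated serum.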

Experiment [2] addresses Vitamin D3 receptor (Homo sapiens) (UniProt P11473). Nature of the experiment: qHTS assay for small molecule antagonists of vitamin D receptor signaling (AID 588541; calls by dose curve; also: potency is read from the fitted curve at half-maximal effect). Conditions: HEK293T VDR-UAS-bla, beta-lactamase ratio, antagonist mode; series mostly up to 76.7 µM. The gist of the method: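 VDR-UAS-bla HEK293T cells in 2% charcoal-stripped FBS were stimulated with 1-alpha,25-dihydroxyvitamin D3 (3 nM final) plus compound for 16 h at 37 C. The beta-lactamase CCF4 readout was normalized to 50 nM agonist and DMSO, and Hill fits gave IC50.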

Experiment [3] shares this target. Kind of experiment: qHTS assay for small molecule agonists of vitamin D receptor signaling (AID 588543; calls by dose curve;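 also: 0% = DMSO basal and 100% = reference agonist control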). Conditions: HEK293T VDR-UAS-bla, beta-lactamase ratio, 16 h; series mostly up to 76.8 µM. The gist of the method:
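VDR-UAS-bla HEK293T cells, 2000/well, 2% charcoal-stripped FBS; compound titration 16 h at 37 C; CCF4 beta-lactamase ratio read. Normalized to 50 nM 1-alpha,25-dihydroxyvitamin D3 (100%) and DMSO; Hill fit gives EC50, efficacy.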

Experiment [4] in a line: qHTS assay for small molecule antagonists of retinoid X receptor alpha signaling (AID 588546; active = well fitted inhibition curve with a large enough effect in the signal ratio, with a control signal flat, not every such curve was filed as active; the % refers to the signal ratio;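 also: cells stimulated with 9-cis-retinoic acid as agonist; % is scaled to controls: 0 for no effect and ±100 for the full control effect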). The note with it: HEK293T RXRa-UAS-bla, beta-lactamase ratio, antagonist mode; measured here: W530 green channel, cytotoxicity proxy. The gist of the method: (§1)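 Beta-lactamase reporter inhibition, read as CCF4 fluorescence ratio (ex 405, em 460/530 nm) after 2 h at RT. HEK293T UAS-bla cells, 2500/well, were stimulated with 9-cis-RA at 500 or 100 nM final alongside test compound for 18 h at 37 C.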

Experiment [5] deals with Retinoic acid receptor RXR-alpha (Homo sapiens) (UniProt P19793). Described as above. The note with it: HEK293T RXRa-UAS-bla, beta-lactamase ratio, antagonist mode. The gist of the method:
as §1

Experiment [6] is described as follows: qHTS assay for environmental chemicals that activate the Aryl hydrocarbon Receptor (AhR) signaling pathway (AID 651777). Also: % of control where 0% means no effect; nearly all actives have a fitted effect of over 15% in size. The note with it: 1A2-DRE human hepatoma cells, luciferase, 24 h; activation: stronger effect = higher value. An outline of the steps: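 Following a 24 hr incubation with test chemicals at 37 C and 5% CO2, 1A2-DRE human hepatoma cells received One-Glo reagent; after 30 min at room temperature, luciferase output reflected CYP1A2 induction via AhR.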

The nature of experiment [7]: qHTS assay for cell viability of HEK293 cells (AID 743288). Also: % is scaled to controls: 0 for no effect and ±100 for the full control effect; nearly all actives have a fitted effect of over 50% in size. Conditions: ATP luminescence (CellTiter-Glo), 18 h; max response: stronger effect = lower value. An outline of the steps:
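Parental HEK293 cells, 2,000 per well, preincubated at least 5 h at 37 C, then exposed to compounds in DMSO for 18 h at 37 C. Viability by CellTiter-Glo ATP luminescence after 30 min at room temperature.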

Experiment [8] is described as follows: qHTS assay for small molecule activators of the human pregnane X receptor (PXR) signaling pathway (AID 720659; call rule not given here; also: 0% is about no effect). The note with it: DPX-2 HepG2 CYP3A4-luciferase, 24 h; series mostly up to 92.3 µM.
Experiment [9] is described as follows: qHTS assay for small molecule antagonists of peroxisome proliferator-activated receptor delta signaling (AID 588535; active = well fitted inhibition curve with a large enough effect in the signal ratio, with a control signal flat, not every such curve was filed as active; the % refers to the signal ratio;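 as to max response: cells co-treated with a PPAR-delta agonist as stimulator during compound exposure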). The note with it: HEK293T PPARd-UAS-bla, beta-lactamase FRET ratio, 18 h; 460 nm channel. An outline of the steps:
(§2)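 Cells were seeded at 4000 per well in assay medium containing 2% charcoal/dextran FBS and held 5 hrs at 37 C. Compounds were then added for 18 hrs. CCF4 substrate was applied for 2 hrs at room temperature before fluorescence reading.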

Experiment [10] addresses Peroxisome proliferator-activated receptor delta (Homo sapiens) (UniProt Q03181). Described as above. Conditions: HEK293T PPARd-UAS-bla, beta-lactamase FRET ratio, 18 h; series mostly up to 76.7 µM. The gist of the method: as §2
The target of experiment [11] is Thyroid hormone receptor beta (Homo sapiens) (UniProt P10828). Nature of the experiment: qHTS assay for small molecule agonists of thyroid hormone receptor beta signaling (AID 588545; calls by dose curve;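 also: 0% = DMSO only and 100% = 10 nM T3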). The note with it: TR-UAS-bla GripTite HEK 293, beta-lactamase ratio, agonist mode, 18 h; series mostly up to 76.7 µM. An outline of the steps:
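Beta-lactamase reporter activity under TR response element control is measured in HEK 293 cells after 18 hrs compound exposure. Signal is ratiometric CCF4 fluorescence, 460/530 nm.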

The nature of experiment [12]: qHTS assay for small molecule activators of the p53 signaling pathway (AID 651743; active = well fitted activation curve with a large enough effect in the signal ratio, not every such curve was filed as active; the % refers to the signal ratio; also: % of control where 0% means no effect). The note with it: HCT-116 p53RE-bla, beta-lactamase FRET ratio, 16 h; activation: stronger effect = higher value. An outline of the steps:
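HCT-116 p53RE-bla, 4,000 cells/well; 5 h settle; cpd/DMSO 16 h, 37 C; LiveBLAzer B/G 2 h RT; fluorescence intensity.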

The nature of experiment [13]: qHTS assay for small molecule activators of the nuclear factor-kappa B (NF-kB) signaling pathway (AID 651749; active = well fitted activation curve with a large enough effect in the signal ratio; the % refers to the signal ratio; also: % of control where 0% means no effect). The note with it: NF-kB-bla ME-180 cells, beta-lactamase FRET ratio, 16 h; activation: stronger effect = higher value. The gist of the method:
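Incubation lasted 16 hr at 37C in 5% CO2 after 23 nL compound addition to ME-180 NF-kB-bla cells. Activation appears as beta-lactamase-mediated FRET loss.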

Experiment [14] addresses Peroxisome proliferator-activated receptor alpha (Homo sapiens) (UniProt Q07869). Kind of experiment: qHTS assay for small molecule agonists of the peroxisome proliferator-activated receptor alpha (PPARalpha) signaling pathway (AID 651778). Also: % of control where 0% means no effect. The note with it: PathHunter PPARalpha complementation, chemiluminescence, 6 h; max response: stronger effect = higher value. The gist of the method:
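Enzyme-fragment complementation assay in which ligand-bound PPARalpha translocates and forms an active enzyme that generates chemiluminescence. Cells were plated overnight, exposed to compound for 6 hr at 37 C, and then given detection reagent for 60 min at room temperature.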

The nature of experiment [15]: qHTS assay for small molecule agonists of the antioxidant response element (ARE) signaling pathway measured by Nrf2-dependant transcriptional activity (AID 720636; active = well fitted curve in the direction sought with a large enough effect in the repeat runs; an effect the other way counts as inactive or inconclusive;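 also: HepG2 cells with an ARE-driven luciferase reporter; % of control where 0% means no effect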). The note with it: ARE-luc HepG2, Nrf2 luciferase reporter, 16 h; series mostly up to 92.4 µM. The gist of the method:
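ONE-Glo luminescence, read 30 min after reagent addition at room temperature, reflected ARE reporter activity in HepG2 cells that had been incubated with compound for 16 hr at 37 C in 1% dialyzed FBS.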

Experiment [16] is described as follows: qHTS assay for small molecule agonists of the antioxidant response element (ARE) signaling pathway measured by Nrf2-dependant transcriptional activity - cell viability counter screen (AID 720653; active = well fitted curve in the direction sought with a large enough effect in the repeat runs; an effect the other way counts as inactive or inconclusive; also: potency is read from the fitted curve at half-maximal effect; as to max response: % is scaled to controls: 0 for no effect and ±100 for the full control effect). Conditions: ARE-bla HepG2 viability, CellTiter-Glo ATP luminescence, 16 h; max response: stronger effect = lower value. An outline of the steps: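 ARE-bla HepG2 cells treated with compounds for 16 h at 37C; this counter screen measures viability as intracellular ATP by CellTiter-Glo luminescence after 30 min at room temperature.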

Experiment [17] addresses Nuclear receptor subfamily 1 group I member 2 (Rattus norvegicus) (UniProt Q9R1A7). Nature of the experiment: qHTS assay for small molecule activators of the rat pregnane X receptor (rPXR) signaling pathway (AID 651751; call rule not given here; also: 0% is about no effect). The note with it: rPXR reporter cells, luciferase (One-Glo), 24 h.
Experiment [18] in a line: qHTS assay for small molecule agonists of retinoid X receptor alpha signaling (AID 588544; calls by dose curve;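 as to activation: 0% = DMSO basal wells and 100% = reference agonist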). Conditions: HEK293T RXRa-UAS-bla, beta-lactamase reporter, 18 h; 530 nm emission.
The target in experiment [19] is Retinoic acid receptor RXR-alpha (Homo sapiens) (UniProt P19793). Described as above. Conditions: HEK293T RXRa-UAS-bla, beta-lactamase reporter, 18 h; series mostly up to 76.7 µM.
Experiment [20] in a line: qHTS assay for cell viability of the p53RE-bla HCT-116 cell line (AID 743292). Also: nearly all actives have a fitted effect of over 55% in size. Also: potency is read from the fitted curve at half-maximal effect. The note with it: p53RE-bla HCT-116 viability, ATP luminescence, 16 h; series mostly up to 95 µM. An outline of the steps:
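After plating at 4,000 cells per well and a 5 h rest at 37 C, HCT-116 cells carrying p53RE-bla received test chemicals in DMSO. Sixteen hours later at 37 C, CellTiter-Glo was added and luminescence recorded following 30 min at room temperature.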

Where “and” joins values, the source holds several entries; their conditions need not be identical. Equal entries are not always repeated. Records with an inconclusive call do not appear. Calls of active or inactive are those of the source. Unless noted, calls follow the shape of the dose curve; as a rule, active = well fitted curve in the direction sought with a large enough effect; inconclusive = small, poorly fitted or top-dose-only effect, or another doubt; inactive = no such curve, though single readings can be large; an effect the other way counts as inactive or inconclusive.

Sequence of Vitamin D3 receptor (Homo sapiens) (P11473 whole entry, looked up): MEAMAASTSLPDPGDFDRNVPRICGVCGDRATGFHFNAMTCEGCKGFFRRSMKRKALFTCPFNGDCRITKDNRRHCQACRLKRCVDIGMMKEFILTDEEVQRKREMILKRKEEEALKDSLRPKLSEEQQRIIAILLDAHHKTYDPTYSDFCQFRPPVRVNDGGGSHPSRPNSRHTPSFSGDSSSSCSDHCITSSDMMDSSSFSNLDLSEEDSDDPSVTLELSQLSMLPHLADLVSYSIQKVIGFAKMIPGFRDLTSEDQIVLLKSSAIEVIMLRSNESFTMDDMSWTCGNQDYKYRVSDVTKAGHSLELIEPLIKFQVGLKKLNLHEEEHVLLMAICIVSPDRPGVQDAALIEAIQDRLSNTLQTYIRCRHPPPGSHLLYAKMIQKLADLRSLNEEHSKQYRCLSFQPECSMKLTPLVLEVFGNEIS
Sequence of Retinoic acid receptor RXR-alpha (Homo sapiens) (P19793 whole entry, looked up): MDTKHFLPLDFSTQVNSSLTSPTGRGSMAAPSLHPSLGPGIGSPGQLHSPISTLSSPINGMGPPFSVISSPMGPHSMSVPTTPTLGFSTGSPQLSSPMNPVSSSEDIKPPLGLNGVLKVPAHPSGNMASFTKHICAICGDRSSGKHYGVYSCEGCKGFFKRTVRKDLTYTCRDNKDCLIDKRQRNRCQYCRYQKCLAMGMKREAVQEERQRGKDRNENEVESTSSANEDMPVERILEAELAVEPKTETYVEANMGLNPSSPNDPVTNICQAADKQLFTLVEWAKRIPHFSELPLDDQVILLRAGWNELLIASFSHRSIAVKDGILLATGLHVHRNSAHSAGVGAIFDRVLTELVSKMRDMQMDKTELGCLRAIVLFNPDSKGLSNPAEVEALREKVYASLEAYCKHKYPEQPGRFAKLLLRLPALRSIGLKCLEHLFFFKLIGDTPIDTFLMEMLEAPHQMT
Sequence of Nuclear receptor subfamily 1 group I member 2 (Rattus norvegicus) (Q9R1A7 whole entry, looked up): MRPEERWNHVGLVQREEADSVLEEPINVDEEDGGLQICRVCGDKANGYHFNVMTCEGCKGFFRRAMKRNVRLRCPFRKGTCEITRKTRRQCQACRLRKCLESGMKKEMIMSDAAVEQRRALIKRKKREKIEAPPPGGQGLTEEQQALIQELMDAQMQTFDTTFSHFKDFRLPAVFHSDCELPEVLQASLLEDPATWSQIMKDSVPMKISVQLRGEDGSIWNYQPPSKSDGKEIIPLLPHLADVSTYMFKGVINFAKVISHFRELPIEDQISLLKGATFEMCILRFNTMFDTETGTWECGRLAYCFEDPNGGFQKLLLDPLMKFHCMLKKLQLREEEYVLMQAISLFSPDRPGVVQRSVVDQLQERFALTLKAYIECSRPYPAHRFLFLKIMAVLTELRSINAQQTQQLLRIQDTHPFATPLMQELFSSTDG
Sequence of Thyroid hormone receptor beta (Homo sapiens) (P10828 whole entry, looked up): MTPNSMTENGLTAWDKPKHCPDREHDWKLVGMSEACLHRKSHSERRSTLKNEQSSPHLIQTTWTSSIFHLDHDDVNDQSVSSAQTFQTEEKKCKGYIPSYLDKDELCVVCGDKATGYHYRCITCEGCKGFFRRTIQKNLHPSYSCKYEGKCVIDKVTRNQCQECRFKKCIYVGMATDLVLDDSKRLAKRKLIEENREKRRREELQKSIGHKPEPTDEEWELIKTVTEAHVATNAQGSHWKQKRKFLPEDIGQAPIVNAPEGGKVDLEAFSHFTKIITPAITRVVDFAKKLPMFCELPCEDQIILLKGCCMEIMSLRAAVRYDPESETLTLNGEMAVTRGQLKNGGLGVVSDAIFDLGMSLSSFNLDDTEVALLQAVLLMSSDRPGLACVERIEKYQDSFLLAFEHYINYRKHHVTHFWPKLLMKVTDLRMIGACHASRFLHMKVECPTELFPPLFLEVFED
Sequence of Peroxisome proliferator-activated receptor gamma (Homo sapiens) (P37231 whole entry, looked up): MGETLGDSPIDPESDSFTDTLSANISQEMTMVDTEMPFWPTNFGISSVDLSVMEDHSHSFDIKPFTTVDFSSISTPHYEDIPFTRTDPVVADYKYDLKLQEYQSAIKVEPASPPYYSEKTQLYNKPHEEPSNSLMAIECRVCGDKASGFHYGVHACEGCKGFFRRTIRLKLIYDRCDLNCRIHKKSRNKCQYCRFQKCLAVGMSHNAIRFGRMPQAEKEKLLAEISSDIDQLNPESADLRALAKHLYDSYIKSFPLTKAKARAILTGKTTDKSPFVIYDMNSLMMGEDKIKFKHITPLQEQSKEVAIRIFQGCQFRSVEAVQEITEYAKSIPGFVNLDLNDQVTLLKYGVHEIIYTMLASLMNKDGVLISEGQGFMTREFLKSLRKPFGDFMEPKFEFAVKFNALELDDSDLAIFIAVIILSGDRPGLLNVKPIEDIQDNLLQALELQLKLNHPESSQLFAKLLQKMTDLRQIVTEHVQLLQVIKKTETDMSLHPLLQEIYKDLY
Sequence of Peroxisome proliferator-activated receptor delta (Homo sapiens) (Q03181 whole entry, looked up): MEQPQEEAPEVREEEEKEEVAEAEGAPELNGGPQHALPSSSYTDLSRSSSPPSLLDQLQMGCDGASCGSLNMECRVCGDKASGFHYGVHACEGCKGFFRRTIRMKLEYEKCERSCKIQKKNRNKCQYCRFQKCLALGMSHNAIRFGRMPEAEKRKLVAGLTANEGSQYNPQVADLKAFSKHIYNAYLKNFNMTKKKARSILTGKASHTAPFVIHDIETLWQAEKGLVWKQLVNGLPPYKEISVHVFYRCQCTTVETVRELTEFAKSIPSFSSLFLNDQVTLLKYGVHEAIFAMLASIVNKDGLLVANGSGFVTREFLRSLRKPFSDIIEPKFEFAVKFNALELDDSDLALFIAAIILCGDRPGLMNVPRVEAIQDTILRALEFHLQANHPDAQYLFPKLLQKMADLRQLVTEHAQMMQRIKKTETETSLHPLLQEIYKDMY
Sequence of Peroxisome proliferator-activated receptor alpha (Homo sapiens) (Q07869 whole entry, looked up, the tested form may be a part): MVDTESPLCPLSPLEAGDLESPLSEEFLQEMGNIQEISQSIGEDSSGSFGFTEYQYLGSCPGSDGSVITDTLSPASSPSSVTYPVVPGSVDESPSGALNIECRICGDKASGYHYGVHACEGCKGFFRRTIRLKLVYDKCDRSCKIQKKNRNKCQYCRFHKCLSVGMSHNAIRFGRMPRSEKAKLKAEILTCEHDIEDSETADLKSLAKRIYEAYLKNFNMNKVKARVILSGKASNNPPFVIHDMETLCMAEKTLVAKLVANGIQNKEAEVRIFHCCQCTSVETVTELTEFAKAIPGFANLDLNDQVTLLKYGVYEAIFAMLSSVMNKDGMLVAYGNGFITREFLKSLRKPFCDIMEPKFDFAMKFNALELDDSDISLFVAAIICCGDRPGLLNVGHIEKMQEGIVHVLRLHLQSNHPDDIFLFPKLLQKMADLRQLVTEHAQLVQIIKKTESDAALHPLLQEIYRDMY

For the molecule `CCOC(=O)C(C)Oc1ccc(Oc2cnc3cc(Cl)ccc3n2)cc1` (configuration not stated), the result in experiment [1], in experiment [3] and in experiment [8] was inactive. For the same molecule, in experiment [2], the Potency result is “inactive”. Moreover, the max response in experiment [4] was 22.1%; in [5] it was -14.1% (inactive); in [7], 4.59% (inactive). Moreover, the activation in [6] was 1.27% (inactive).

Take `COc1nc(C)nc(NC(=O)NS(=O)(=O)c2ccccc2OCCCl)n1`: the max response in [9] is -8.8%; in experiment [4] it was 11.2%; in experiment [5], 20.3% (inactive); in experiment [14] it was 1.06% (inactive); in experiment [16], 14.8% (inactive); in experiment [7], 6.67% (inactive). The max response in experiment [17] was 5.75% (inactive). For the same molecule, the Potency result in experiment [10], in experiment [11] and in experiment [15] was “inactive” in each case. The result in experiment [1] and in [8] was inactive. Further, the figures for the activation in experiment [12], in [13] and in [6] were -4.39% (inactive), 0.852% (inactive) and 2.11% (inactive), respectively.

`CN=C(N)NCC1CCOC1` (configuration not stated): the max response in experiment [9] is 42%; in experiment [18], -7.78%; in [4], -4.8%; in experiment [5], 8.29% (inactive); in experiment [14], -3.68% (inactive) and 0.552% (inactive); in experiment [16] it was -1.14% (inactive). The max response in experiment [7] was -9.41% (inactive); in experiment [17], -8.95% (inactive) and -6.71% (inactive). Also, the Potency entry in experiment [10], in experiment [2], in experiment [19], in experiment [11] and in [20] was “inactive” each time. The outcome in experiment [1] and in experiment [8] was inactive. The activation was 20.9% (inactive) and -3.95% (inactive) in [12]; -4.18% (inactive) in experiment [13]; 14.3% (inactive) and -0.391% (inactive) in [6].

Consider `CCCCCc1ccc(N)cc1`, for which the max response in experiment [9] is 19.2%; in experiment [18], -0.233%; in [4] it was -8.57%; in [5], -25% (inactive); in experiment [14] it was -1.26% (inactive); in experiment [16] it was 5.18% (inactive). The results for the max response in [7] and in experiment [17] were -6.55% (inactive) and 1.5% (inactive), respectively. For the same molecule, the Potency result in [10], in experiment [2], in [19], in experiment [11] and in [20] was “inactive” each time. For the same molecule, the result in experiment [3] and in experiment [8] was inactive. Further, the activation is 1.37% (inactive) in experiment [13] and 1.05% (inactive) in experiment [6].

As for `CO/N=C1\C[C@]2(C[C@@H]3C[C@@H](C/C=C(\C)C[C@@H](C)/C=C/C=C4\CO[C@@H]5[C@H](O)C(C)=C[C@@H](C(=O)O3)[C@]45O)O2)O[C@H](/C(C)=C/C(C)C)[C@H]1C`, the Potency in [2] was 17.8 µM (active); in experiment [16] it was 44.7 µM (active); in [20] it was 28.2 µM (active). Further, in experiment [6], the activation is 0.384% (inactive).

`C=CCOC(=O)CC(C)C`: the max response in experiment [9] was 13%; in experiment [18], -1.51%; in [4], -12.5%; in [5], 1.64% (inactive); in experiment [14], -0.161% (inactive); in experiment [16] it was -7.46% (inactive). In addition, the max response in experiment [7] was -9.09% (inactive); in experiment [17], -1.76% (inactive). In addition, the Potency result in [10], in [2], in [19], in [11], in [15] and in experiment [20] was “inactive” in each case. Moreover, the outcome in experiment [3] and in experiment [8] was inactive. Besides, the activation in experiment [13] was -0.542% (inactive); in [6], -1.24% (inactive).

Consider `O=C1CCCCCCCCCCC1`, for which the max response in experiment [9] was 31.3%; in [18], -19.7%; in [4], -10.4%; in [5] it was 4.14% (inactive); in [14], -0.988% (inactive); in experiment [16] it was -14.8% (inactive). Moreover, the max response in experiment [7] is -4.39% (inactive); in experiment [17] it was 0.58% (inactive). For the same molecule, the Potency entry in experiment [10], in [19], in [11], in [15] and in [20] was “inactive” throughout. Further, the outcome in experiment [1] and in experiment [8] was inactive. For the same molecule, the activation in experiment [12] is -4.42% (inactive); in experiment [6], 0.997% (inactive).
